Bioassay records: PubChem BioAssay, National Center for Advancing Translational Sciences (NCATS)
Compounds with a hit are over-represented: about 10% of the library has one in this group of screens.
RORgamma inh: ROR gamma (mouse) transcription inhibition; Drosophila S2 Gal4-RORgamma UAS-luciferase reporter, 20 h; Potency, µM (series often up to 53.6 µM), inactives show top-dose activity change, negative = inhibition, most hits filed as inhibitors; hit rate 5.4% among 310,000; further: on the % scale 0 is the no-effect control and ±100 the full control effect; nearly all actives have a fitted effect of over 60% in size
Target sequence (P51450 whole entry, looked up, the tested form may be a part): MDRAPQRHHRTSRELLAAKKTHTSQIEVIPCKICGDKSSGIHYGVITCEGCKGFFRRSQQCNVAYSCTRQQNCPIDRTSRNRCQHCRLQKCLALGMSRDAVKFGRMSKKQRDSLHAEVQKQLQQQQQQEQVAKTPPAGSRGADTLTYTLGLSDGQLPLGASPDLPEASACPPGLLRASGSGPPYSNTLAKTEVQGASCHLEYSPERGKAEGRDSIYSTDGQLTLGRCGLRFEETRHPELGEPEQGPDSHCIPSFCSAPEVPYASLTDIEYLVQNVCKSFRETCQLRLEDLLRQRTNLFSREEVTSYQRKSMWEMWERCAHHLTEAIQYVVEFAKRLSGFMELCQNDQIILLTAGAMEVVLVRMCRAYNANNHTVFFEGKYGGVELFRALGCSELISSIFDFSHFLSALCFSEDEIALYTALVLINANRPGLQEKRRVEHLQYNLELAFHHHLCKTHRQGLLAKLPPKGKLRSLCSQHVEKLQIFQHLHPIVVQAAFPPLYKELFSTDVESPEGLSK
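In this cell-based reporter format, copper sulfate (700 uM final) drives Gal4–ROR gamma fusion expression from a metallothionein promoter in Drosophila Schneider cells; compounds preincubated 1 hr, reporter read after 20 hr at ambient temperature.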
ELG1 repair inh: inhibitors of ELG1-dependent DNA repair in HEK293T cells; HEK293T ELG1-luciferase reporter, luminescence, 16 h; DNA damage induced by 5-fluorouridine; Potency, µM (highest dose often 46.1 µM), for inactives: at the top dose activity change, negative = inhibition, usual class: inhibitors; hit rate 2.3% among 330,000; AID 504467; further: on the % scale 0 is the no-effect control and ±100 the full control effect; nearly all actives have a fitted effect of over 55% in size
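In this reporter screen, reduction of luminescence relative to DMSO vehicle indicated activity. Compounds and 5-fluorouridine were added together to 2,000 cells per well, incubated for 16 hr at 37 °C, then developed with ONE-Glo.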
SW480 rereplic: DNA re-replication induction in SW480 cells | SW480 DNA re-replication, Hoechst DNA content imaging, 48 h | hit rate 1.8% among 340,000 | Potency, µM (highest dose often 46.1 µM), for inactives: at the top dose re-replication activation, hits mostly activators | AID 624297; further: % of control where 0% means no effect; nearly all actives have a fitted effect of over 55% in size
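Readout is total intensity of Hoechst-stained nuclei, excited at 405 nm and collected at 500-530 nm. Compound treatment lasted 48 hr at 37 C in 5% CO2 before staining.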
Gal4-VP16 FLuc: Gal4-VP16 reporter inhibition counter-screen. AID 2546. hit rate 3.5% among 310,000. Potency, µM (series often up to 53.6 µM), for the others: top-dose activity, negative = inhibition, most hits filed as inhibitors. Drosophila S2 Gal4-VP16 UAS-luciferase, luminescence, 20 h;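 further: Gal4-VP16 expression switched on by copper sulfate through the metallothionein promoter; on the % scale 0 is the no-effect control and ±100 the full control effect; nearly all actives have a fitted effect of over 50% in size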
MCF10A rereplic: induces DNA re-replication in MCF 10a normal breast cells; MCF 10A DNA re-replication, Hoechst nuclear intensity, 48 h; hit rate 2.9% among 350,000; AID 624296; Potency, µM (highest dose often 46.1 µM), inactives show at the top dose activity, positive = re-replication, most hits filed as activators; further: % of control where 0% means no effect; nearly all actives have a fitted effect of over 50% in size
Active calls of the source: *; u = inconclusive; x = no result given; [ ] = dose if it differs, or a comment. The call rests on the fitted dose curve; in most records, active means well fitted curve in the direction sought with a large enough effect; inconclusive means small, poorly fitted or top-dose-only effect, or another doubt; inactive means no such curve, though single readings can be large; an effect the other way counts as inactive or inconclusive. Potency means the concentration at half of the fitted maximal effect.

SMILES	RORgamma inh	ELG1 repair inh	SW480 rereplic	Gal4-VP16 FLuc	MCF10A rereplic
C=CCn1c(=S)[nH]c2cc(-c3ccccc3)sc2c1=O	1µM*	u	-17.2%	2µM*	-20.9%
c1ccc2c(Nc3nc4c(s3)CCCC4)cccc2c1	12.6µM*	u	5.9%	u	u
N/C(=N\NS(=O)(=O)c1ccccc1C(F)(F)F)c1ccccn1	-1.0%	u	u	16.2%	-0.1%
Cc1cccc(C)c1C(=NCCN(C)C)c1ccccc1	x	x	-14.2%	x	1.8%
Cc1cccnc1NC(=O)c1ccc(OCC2CCCO2)cc1 (stereo unspecified)	x	u	-7.5%	x	6.1%
O=C(Nc1ccc2nc(C3CC3)n(Cc3ccc(F)cc3)c(=O)c2c1)c1ccco1	u	u	-8.0%[9.22 µM]	-8.0%	u
COc1cccc(C(C#N)NCCCNC(C#N)c2cccc(OC)c2OC)c1OC (stereo unspecified)	x	x	-0.8%	x	4.5%
Cn1nc(C(F)(F)F)c(/C=N/OC(=O)c2ccccc2)c1SCc1ccccc1Cl	u	u	16.4µM*	2.0%	18.4µM*
CC(C)C[C@H](N)c1nnc(S(=O)(=O)Cc2ccc(F)cc2)o1	0.0%	u	u	14.1µM*	u
Cc1ccc(S(=O)(=O)NCC(=O)NCC(=O)OCc2c(F)cccc2Cl)cc1	22.8%	-6.5%	18.4µM*	-2.4%	8.8%
COc1ccc(C(=O)CN2CCN(c3cc(C)nc4ccccc34)CC2)cc1	-5.7%	8.2µM*	-5.3%	1.8%	-1.4%
CCOc1ccc2[nH]c(SCC(=O)OC)c([N+](=O)[O-])c2c1	1.7%	0.0%	8.8%	-5.8%	u
Cc1oc(-c2ccc3c(c2)OCCO3)cc1C(=O)NC(Cc1ccccc1)C(=O)O (stereo unspecified)	-15.8%	u	-4.2%	-12.1%	-2.5%
O=S(=O)(C/C(=C/CO)S(=O)(=O)c1ccccc1)c1ccccc1	3.98µM*	u	1.16µM*	4.47µM*	0.82µM*
Cc1cc(C)c2nc(NC(=O)c3ccc(OCC4CCCO4)cc3)sc2c1 (stereo unspecified)	1µM*	6.2%	-52.8%	-17.1%	-16.7%
CCN(C(=O)CSc1cc(-c2ccccc2)c2ccc(OC)cc2n1)C1CCS(=O)(=O)C1 (stereo unspecified)	28.8%	u	2.4%	-23.5%	u
CCc1ccc(/C=N/NC(=S)NCCc2ccccc2)cc1	14.1µM*	-3.0%	-5.2%	u	21.5%
O=C(NCCc1ccccc1)c1c(O)c2cccc3c2n(c1=O)CC3	14.4%	10.8%	-3.7%	11.8%	u
Cc1ccc([C@H]2C(C(=O)O)=CC[C@@H](c3ccc(Cl)cc3)N2S(=O)(=O)c2ccccc2C)cc1	x	-2.8%	-5.7%	x	u
COc1ccc(S(=O)(=O)NCc2cccnc2)cc1OC	2.9%	2.3%	-8.6%	1.6%	-13.0%
CCC1=NN(C(=O)c2cccc([N+](=O)[O-])c2)C(O)(c2ccc(C)cc2)C1 (stereo unspecified)	5.01µM*	-19.6%	16.5%	5.62µM*	1.3%
COc1ccccc1/C=C/C=N/NC(=O)c1cc(-c2ccco2)[nH]n1	11.2µM*	-26.3%	0.6%	u	u
CC1=CC(C)(C)NC(=S)N1c1cc(C)cc(C)c1	3.55µM*	u	-1.1%	u	-4.8%
Cc1ccsc1/C=C1\Oc2cc(OCC(=O)c3ccccc3)ccc2C1=O	15.8µM*	-18.8%	-51.2%	u	u
Cc1c(C(=O)N2CCC[C@H]2CO)oc2c(F)cccc12	0.2%	u	4.9%	-4.5%	0.4%
SMILES	RORgamma inh	ELG1 repair inh	SW480 rereplic	Gal4-VP16 FLuc	MCF10A rereplic
CCN(CC)c1ccc(C=Nc2cccc(S(=O)(=O)N3CCOCC3)c2)c(O)c1	x	6.7%	-5.9%	x	-2.2%
NCCCCCc1nnc(SCc2cccc(Cl)c2)o1	5.62µM*	-4.3%	-22.4%	2.82µM*	14.4%
Cc1cccnc1NC(=O)c1ccco1	x	0.2%	3.4%	x	-3.5%
c1ccc(NC2=NCCN2CC2CCC2)cc1	x	4.0%	-27.3%[9.22 µM]	x	-3.8%
COc1ccccc1CCC(=O)OCC(=O)Nc1c(Br)cc(C)cc1Br	-14.8%	12.9%	-1.0%	4.9%	-12.4%
COc1cccc(NC(=O)CN2CCCCCC2)c1	-10.9%[1.91 µM]	u	-4.0%	-9.6%	16.5%
CCCCCCCCCCCCCCCCCCOC[C@H](COP(=O)([O-])OCC[N+](C)(C)C)OC(C)=O	-2.3%	x	x	6.2%	x
CN(c1ccccc1)S(=O)(=O)c1cccc(NC(=O)c2cc(=O)c3ccccc3o2)c1	u	14.6µM*	-0.5%	-8.8%[10 µM]	25.9µM*
Oc1cccc(-c2nc3ccccc3s2)c1	u	u	-4.2%	10µM*	1.6%
COc1cccc2[nH]c3c(N4CCC5(CC4)OCCO5)ncnc3c12	2.3%	-10.9%	24.9%	-8.4%	21.0%
O=C(Nc1ccc(N2CCCC2)c(Cl)c1)c1ccco1	25.7%	u	-8.7%	-22.5%	-4.5%
CCOc1ccc(N(C)c2ccc(/C=C3/SC(=S)NC3=O)cc2)cc1	-127.3%	-14.8%	u	u	4.11µM*
COc1ccc2ccccc2c1C1CC(=O)N2CN(Cc3ccco3)CSC2=C1C#N (stereo unspecified)	10µM*	-5.1%	8.1%	u	5.0%
O=C1c2ccc(-c3nc4ccccc4o3)cc2C(=O)N1Cc1cccnc1	x	x	u	x	9.2µM*
CN(CC(=O)NCCc1ccccc1)S(=O)(=O)c1ccc(Br)s1	1.1%	-5.2%	-0.6%	-20.9%	7.9%
Cc1ccsc1/C=N/NC(=S)NCc1ccccc1	0.0224µM*	u	-0.8%	-75.6%	17.2%
S=C(NCCNC(=S)Nc1ccccc1)Nc1ccccc1	-37.4%[1.91 µM]	-14.8%	-7.6%	-0.2%	5.2%
CC(=O)Nc1nc(C)c(-c2csc(Nc3cccc(C(C)=O)c3)n2)s1	10.7%	5.8µM*	4.0%	-23.2%	-2.5%
O=C1C(=Cc2cccn2-c2ccc(O)cc2)C(=O)c2ccccc21	12.7%	8.0%	-5.5%	-5.0%	-5.2%
N/C(=N\c1nc2ccccc2o1)NC(=O)c1ccc(F)cc1	2.51µM*	u	22.8%	5.62µM*	9.1%
CCCCn1c(=O)[nH]c(=O)c2c1nc(-c1ccsc1)n2Cc1ccccc1	0.9%	18.4µM*	9.6%	16.1%	18.7%
CC(=O)c1ccc(NC(=O)CSc2ccc(-c3sc(C)nc3C)nn2)cc1	-8.2%	18.3µM*	-29.0%	4.8%	16.6%
